{"source": "the supplement of paper PMC12067093", "about": "“Discovery and optimisation of a covalent ligand for TRIM25 and its application to targeted protein ubiquitination” (Chemical Science, 2025)", "target": "PYCR1_P32322_95_HIVVSCAAGVTISSIEK (UniProt P32322)", "experiment": "probe-labelled cysteine peptide fold change vs DMSO (competition) (log2 fold change); higher = less target engagement (more negative = stronger competition)", "conditions": "THP-1, incubation time: 4 h", "note": "Of roughly 21,000 targets only a part is listed; those with the largest changes were picked by preference.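 Note: competitive chemoproteomic profiling in live THP-1 cells with an iodoacetamide desthiobiotin (IA-DTB) probe, comparing probe-labelled peptide intensities in compound-treated cells against DMSO-treated controls.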", "data": [{"smiles": "CC1Cc2ccccc2N1C(=O)C1CCCN(C(=O)CCl)C1", "note": "(mixture of isomers) [TRIM25 ligand 11 (diastereomer mixture)]", "values": [{"measurement": "probe-labelled cysteine peptide fold change", "setting": "10 µM", "value": 0.0152}, {"measurement": "probe-labelled cysteine peptide fold change", "setting": "50 µM", "value": 0.0688}]}]}
